According to publication PMC7862700, “An all-to-all approach to the identification of sequence-specific readers for epigenetic DNA modifications on cytosine”:

Legend:
Experiment in all cases: DAPPL (digital affinity profiling via proximity ligation, sequencing); 10 mM Tris-HCl pH 7.5, 50 mM NaCl, 1 mM DTT, 4% glycerol, room temperature, 30 min; GST-TFs on glutathione beads, 16-mer random dsDNA library, 0.1% formaldehyde crosslink after washing; high values mean tight binding
Conditions in all cases: protein: recombinant; tags: N-terminal GST; dsDNA, one strand shown
ERG = biological target: T1, ERG (Homo sapiens, UniProt P11308 1-479)
T1 sequence: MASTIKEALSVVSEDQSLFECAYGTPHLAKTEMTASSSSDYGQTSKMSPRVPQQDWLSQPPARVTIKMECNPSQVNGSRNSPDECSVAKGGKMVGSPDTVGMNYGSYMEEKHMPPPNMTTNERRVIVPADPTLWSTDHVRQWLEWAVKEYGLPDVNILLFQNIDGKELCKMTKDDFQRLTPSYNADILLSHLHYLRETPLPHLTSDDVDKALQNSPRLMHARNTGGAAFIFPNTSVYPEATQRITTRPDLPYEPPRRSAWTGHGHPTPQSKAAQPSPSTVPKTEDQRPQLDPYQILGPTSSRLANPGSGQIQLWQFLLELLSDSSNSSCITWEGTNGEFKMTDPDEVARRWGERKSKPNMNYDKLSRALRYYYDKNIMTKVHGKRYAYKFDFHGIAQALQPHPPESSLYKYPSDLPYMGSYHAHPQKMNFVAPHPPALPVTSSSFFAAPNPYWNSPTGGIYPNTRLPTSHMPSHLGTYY
How it was run: (§1)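 Human transcription factors fused to GST were expressed in yeast, captured on glutathione beads, given DNA barcodes and pooled with a GST-only negative control. Pools were incubated with 200 nmole of a 16-mer random double-stranded DNA library in Tris/NaCl/DTT/glycerol buffer at room temperature for 30 min. They were then washed, crosslinked with 0.1% formaldehyde, proximity-ligated (BsaI/T4 ligase, 1 h, 37 °C), PCR-amplified and sequenced on an Illumina NextSeq500. Binding signal is each 6-mer's read frequency for a factor divided by its frequency for the GST control.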

ELF1 = ELF1 (Homo sapiens, UniProt P32519 1-619)
Sequence of ELF1 (P32519 whole entry): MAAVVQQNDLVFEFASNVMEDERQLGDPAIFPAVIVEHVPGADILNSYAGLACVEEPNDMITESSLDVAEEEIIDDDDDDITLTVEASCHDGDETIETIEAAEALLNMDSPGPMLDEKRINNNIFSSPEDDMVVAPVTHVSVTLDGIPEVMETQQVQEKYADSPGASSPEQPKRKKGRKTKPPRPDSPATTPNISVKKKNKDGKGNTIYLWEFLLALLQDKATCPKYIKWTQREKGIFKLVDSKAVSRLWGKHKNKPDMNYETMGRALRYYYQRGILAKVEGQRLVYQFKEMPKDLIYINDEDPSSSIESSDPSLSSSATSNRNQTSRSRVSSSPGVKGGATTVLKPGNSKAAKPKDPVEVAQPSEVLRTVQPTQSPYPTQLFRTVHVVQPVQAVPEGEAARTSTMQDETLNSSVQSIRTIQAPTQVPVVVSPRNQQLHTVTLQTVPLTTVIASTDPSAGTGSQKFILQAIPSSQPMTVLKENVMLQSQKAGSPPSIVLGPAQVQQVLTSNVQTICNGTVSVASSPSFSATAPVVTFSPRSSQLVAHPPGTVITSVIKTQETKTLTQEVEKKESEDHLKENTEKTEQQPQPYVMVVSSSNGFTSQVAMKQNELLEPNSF
How it was run: as §1

EHF = biological target: T2, EHF (Homo sapiens, UniProt Q9NZC4 1-300)
T2 sequence: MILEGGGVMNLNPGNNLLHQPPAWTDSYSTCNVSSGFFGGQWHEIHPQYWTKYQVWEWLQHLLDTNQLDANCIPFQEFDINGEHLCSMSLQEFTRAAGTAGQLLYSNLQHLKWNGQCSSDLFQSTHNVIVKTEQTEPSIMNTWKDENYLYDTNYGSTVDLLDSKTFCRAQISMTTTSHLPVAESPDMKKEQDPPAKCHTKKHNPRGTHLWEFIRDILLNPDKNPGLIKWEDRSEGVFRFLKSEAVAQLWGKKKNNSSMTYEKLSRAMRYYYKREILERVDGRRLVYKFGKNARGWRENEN
How it was run: as §1

SPIB = SPIB (Homo sapiens, UniProt Q01892 1-262)
Sequence of SPIB (Q01892 whole entry): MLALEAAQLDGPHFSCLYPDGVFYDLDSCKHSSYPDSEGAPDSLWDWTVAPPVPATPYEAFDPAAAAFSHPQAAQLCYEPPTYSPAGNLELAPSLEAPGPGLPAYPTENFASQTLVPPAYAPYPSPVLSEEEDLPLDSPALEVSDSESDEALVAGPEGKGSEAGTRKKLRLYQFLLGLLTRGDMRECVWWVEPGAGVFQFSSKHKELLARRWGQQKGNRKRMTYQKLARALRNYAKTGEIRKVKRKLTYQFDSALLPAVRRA
How it was run: as §1

ELK3 = biological target: T3, ELK3 (Homo sapiens, UniProt P41970 1-407)
T3 sequence: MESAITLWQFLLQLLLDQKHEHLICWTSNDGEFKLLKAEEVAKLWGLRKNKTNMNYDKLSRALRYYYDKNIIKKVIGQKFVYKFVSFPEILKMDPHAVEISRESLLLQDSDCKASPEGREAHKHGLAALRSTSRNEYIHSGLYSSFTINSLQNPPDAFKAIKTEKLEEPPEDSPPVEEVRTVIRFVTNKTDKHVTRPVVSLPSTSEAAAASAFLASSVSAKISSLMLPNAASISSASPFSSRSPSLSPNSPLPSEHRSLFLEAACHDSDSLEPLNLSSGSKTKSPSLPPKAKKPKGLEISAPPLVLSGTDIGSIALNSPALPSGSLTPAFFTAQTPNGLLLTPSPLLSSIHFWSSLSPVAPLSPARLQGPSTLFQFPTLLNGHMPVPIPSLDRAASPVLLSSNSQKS
How it was run: as §1

ELF4 = ELF4 (Homo sapiens, UniProt Q99607 1-663)
Sequence of ELF4 (Q99607 whole entry): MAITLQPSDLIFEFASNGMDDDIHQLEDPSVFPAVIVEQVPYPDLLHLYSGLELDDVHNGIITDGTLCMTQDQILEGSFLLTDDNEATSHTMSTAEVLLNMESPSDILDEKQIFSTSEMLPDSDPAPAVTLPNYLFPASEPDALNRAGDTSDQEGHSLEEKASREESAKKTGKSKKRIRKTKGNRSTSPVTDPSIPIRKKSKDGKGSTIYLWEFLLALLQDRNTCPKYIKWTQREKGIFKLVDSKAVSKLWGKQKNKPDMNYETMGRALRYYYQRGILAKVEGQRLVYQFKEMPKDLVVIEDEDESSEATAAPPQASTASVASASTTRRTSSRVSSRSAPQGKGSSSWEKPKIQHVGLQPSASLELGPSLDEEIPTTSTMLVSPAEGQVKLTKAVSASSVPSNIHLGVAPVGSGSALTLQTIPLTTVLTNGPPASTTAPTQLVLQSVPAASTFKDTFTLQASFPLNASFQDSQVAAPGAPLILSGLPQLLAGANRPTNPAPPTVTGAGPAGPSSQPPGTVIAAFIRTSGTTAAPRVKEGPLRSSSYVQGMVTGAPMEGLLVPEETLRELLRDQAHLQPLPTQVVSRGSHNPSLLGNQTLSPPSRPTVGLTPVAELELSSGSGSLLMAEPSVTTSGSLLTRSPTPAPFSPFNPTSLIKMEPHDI
How it was run: as §1

ERF = biological target: T4, ERF (Homo sapiens, UniProt P50548 1-548)
T4 sequence: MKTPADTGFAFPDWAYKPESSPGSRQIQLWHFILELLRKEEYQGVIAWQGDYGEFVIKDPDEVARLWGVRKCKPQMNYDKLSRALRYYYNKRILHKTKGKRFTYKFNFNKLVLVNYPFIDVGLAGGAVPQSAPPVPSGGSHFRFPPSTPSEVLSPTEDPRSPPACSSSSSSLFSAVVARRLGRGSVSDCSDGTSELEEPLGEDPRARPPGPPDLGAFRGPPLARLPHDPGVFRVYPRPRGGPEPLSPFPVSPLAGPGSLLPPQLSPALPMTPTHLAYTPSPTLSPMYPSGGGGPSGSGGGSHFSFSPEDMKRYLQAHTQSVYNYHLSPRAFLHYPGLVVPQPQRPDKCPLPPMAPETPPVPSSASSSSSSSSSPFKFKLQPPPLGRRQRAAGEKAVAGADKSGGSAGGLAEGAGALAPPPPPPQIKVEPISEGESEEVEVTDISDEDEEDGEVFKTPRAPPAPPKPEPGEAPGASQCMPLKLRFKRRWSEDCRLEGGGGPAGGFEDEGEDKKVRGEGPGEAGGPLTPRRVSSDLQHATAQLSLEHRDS
How it was run: as §1

ETS2 = biological target: T5, ETS2 (Homo sapiens, UniProt P15036 1-469)
T5 sequence: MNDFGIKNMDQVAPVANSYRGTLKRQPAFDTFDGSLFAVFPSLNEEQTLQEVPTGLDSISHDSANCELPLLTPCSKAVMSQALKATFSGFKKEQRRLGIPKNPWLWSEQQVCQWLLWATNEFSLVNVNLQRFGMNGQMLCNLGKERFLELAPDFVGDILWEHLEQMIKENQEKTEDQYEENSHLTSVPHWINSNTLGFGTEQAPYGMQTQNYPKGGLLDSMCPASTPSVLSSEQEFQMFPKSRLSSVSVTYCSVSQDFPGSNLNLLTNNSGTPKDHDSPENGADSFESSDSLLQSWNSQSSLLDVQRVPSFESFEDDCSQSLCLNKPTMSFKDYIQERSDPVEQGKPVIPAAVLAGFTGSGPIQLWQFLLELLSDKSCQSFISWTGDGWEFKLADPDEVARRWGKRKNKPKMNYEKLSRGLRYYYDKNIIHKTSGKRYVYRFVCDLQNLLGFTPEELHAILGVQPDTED
How it was run: as §1

ETV7 = biological target: T6, ETV7 (Homo sapiens, UniProt Q9Y603 1-341)
T6 sequence: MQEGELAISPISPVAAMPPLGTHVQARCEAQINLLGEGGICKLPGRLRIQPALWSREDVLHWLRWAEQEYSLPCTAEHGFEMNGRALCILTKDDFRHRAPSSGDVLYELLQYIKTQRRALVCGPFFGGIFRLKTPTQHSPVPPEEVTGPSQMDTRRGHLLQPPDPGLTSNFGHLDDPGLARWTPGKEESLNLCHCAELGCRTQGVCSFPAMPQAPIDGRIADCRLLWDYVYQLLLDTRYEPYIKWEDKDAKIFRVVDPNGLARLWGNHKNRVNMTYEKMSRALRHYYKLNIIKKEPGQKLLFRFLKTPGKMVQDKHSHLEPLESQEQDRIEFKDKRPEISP
How it was run: as §1

ETV3 = biological target: T7, ETV3 (Homo sapiens, UniProt P41162-2 1-143)
T7 sequence: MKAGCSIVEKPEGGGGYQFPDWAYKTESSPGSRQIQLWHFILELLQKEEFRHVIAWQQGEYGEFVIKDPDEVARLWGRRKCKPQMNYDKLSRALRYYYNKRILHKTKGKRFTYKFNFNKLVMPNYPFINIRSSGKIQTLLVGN
How it was run: as §1

ETV6 = ETV6 (Homo sapiens, UniProt P41212 1-452)
Sequence of ETV6 (P41212 whole entry): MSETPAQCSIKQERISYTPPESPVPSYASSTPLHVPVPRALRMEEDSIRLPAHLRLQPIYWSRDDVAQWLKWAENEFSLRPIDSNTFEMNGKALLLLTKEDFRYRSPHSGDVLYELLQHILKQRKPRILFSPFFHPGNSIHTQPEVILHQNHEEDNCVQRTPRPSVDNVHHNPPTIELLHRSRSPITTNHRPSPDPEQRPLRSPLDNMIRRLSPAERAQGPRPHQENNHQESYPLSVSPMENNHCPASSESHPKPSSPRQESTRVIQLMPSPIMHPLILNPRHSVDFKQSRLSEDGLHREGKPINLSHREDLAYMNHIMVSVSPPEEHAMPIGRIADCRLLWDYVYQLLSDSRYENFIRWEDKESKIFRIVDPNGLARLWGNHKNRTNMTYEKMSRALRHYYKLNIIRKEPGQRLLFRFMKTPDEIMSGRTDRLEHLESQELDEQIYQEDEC
How it was run: as §1

GABPA = biological target: T8, GABPA (Homo sapiens, UniProt Q06546 1-454)
T8 sequence: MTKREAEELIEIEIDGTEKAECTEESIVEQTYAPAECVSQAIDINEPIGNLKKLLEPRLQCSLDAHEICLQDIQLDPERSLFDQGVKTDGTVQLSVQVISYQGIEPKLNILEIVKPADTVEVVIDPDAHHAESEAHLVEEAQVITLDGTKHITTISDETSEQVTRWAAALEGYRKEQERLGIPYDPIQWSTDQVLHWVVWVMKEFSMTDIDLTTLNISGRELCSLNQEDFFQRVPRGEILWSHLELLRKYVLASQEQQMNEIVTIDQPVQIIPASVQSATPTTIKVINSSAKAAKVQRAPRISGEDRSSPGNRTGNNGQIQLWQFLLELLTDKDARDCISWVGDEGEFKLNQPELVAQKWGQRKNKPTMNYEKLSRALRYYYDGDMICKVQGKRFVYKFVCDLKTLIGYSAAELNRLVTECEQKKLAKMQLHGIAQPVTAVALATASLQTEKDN
How it was run: as §1

SPIC = biological target: T9, SPIC (Homo sapiens, UniProt Q8N5J4 1-248)
T9 sequence: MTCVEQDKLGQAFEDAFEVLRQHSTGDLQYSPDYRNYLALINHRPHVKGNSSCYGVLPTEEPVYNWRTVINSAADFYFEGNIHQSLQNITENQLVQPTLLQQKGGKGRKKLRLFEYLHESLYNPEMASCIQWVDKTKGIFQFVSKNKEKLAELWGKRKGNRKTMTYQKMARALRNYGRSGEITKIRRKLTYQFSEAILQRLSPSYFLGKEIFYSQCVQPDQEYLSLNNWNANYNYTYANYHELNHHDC
How it was run: as §1

ETV2 = biological target: T10, ETV2 (Homo sapiens, UniProt O00321 1-342)
T10 sequence: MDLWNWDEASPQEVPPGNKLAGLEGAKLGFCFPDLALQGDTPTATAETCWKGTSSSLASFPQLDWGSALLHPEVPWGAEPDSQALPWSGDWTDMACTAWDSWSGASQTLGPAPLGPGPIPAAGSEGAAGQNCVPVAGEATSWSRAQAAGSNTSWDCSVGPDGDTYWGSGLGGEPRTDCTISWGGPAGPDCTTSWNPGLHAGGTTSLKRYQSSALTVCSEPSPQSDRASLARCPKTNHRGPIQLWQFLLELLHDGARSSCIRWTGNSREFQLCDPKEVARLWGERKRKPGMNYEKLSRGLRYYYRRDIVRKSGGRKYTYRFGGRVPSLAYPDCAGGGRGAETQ
How it was run: as §1

ETV3L = biological target: T11, ETV3L (Homo sapiens, UniProt Q6ZN32 1-361)
T11 sequence: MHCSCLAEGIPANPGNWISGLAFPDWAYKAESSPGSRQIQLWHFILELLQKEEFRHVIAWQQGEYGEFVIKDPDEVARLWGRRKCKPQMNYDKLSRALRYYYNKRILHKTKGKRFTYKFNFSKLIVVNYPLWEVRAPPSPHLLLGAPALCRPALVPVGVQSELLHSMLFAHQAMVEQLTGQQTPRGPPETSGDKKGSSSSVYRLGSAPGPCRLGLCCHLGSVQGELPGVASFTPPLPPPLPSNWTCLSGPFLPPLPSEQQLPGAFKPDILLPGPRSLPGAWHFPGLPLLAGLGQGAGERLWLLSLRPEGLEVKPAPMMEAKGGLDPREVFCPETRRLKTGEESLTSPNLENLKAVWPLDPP
How it was run: as §1

| Sequence | binding signal (ERG) | binding signal (ELF1) | binding signal (EHF) | binding signal (SPIB) | binding signal (ELK3) | binding signal (ELF4) | binding signal (ERF) | binding signal (ETS2) | binding signal (ETV7) | binding signal (ETV3) | binding signal (ETV6) | binding signal (GABPA) | binding signal (SPIC) | binding signal (ETV2) | binding signal (ETV3L) |
| --- | --- | --- | --- | --- | --- | --- | --- | --- | --- | --- | --- | --- | --- | --- | --- |
| CCACCG | 1.03 fold enrichment (6-mer frequency, TF over GST control) | 1.01 fold enrichment (6-mer frequency, TF over GST control) | 1.07 fold enrichment (6-mer frequency, TF over GST control) | 1.09 fold enrichment (6-mer frequency, TF over GST control) | 1.06 fold enrichment (6-mer frequency, TF over GST control) | 1.11 fold enrichment (6-mer frequency, TF over GST control) | 1.2 fold enrichment (6-mer frequency, TF over GST control) | 1.02 fold enrichment (6-mer frequency, TF over GST control) | 1.06 fold enrichment (6-mer frequency, TF over GST control) | 1.04 fold enrichment (6-mer frequency, TF over GST control) | 1.06 fold enrichment (6-mer frequency, TF over GST control) | – | – | – | – |
| TGGTCG | – | 1.02 fold enrichment (6-mer frequency, TF over GST control) | – | 1 fold enrichment (6-mer frequency, TF over GST control) | 1.11 fold enrichment (6-mer frequency, TF over GST control) | – | – | – | – | 1 fold enrichment (6-mer frequency, TF over GST control) | – | 1.08 fold enrichment (6-mer frequency, TF over GST control) | 1.13 fold enrichment (6-mer frequency, TF over GST control) | 1.08 fold enrichment (6-mer frequency, TF over GST control) | 1 fold enrichment (6-mer frequency, TF over GST control) |
